Screening data from PubChem.
Many of the other results were omitted from the sample, so hits are more common in it than they were.
ST2 IL33 inh = inhibitors of human ST2 (IL1RL1) binding to IL-33, primary screen, biochemical, AlphaLISA; inhibition, % for hits at 17 µM; AlphaLISA ST2-Fc/biotin-IL-33 interaction, 1 h; 78,000 tested, 2.3% active; in the data active = inhibition above about 30%
Target sequence (Q01638 whole entry, looked up): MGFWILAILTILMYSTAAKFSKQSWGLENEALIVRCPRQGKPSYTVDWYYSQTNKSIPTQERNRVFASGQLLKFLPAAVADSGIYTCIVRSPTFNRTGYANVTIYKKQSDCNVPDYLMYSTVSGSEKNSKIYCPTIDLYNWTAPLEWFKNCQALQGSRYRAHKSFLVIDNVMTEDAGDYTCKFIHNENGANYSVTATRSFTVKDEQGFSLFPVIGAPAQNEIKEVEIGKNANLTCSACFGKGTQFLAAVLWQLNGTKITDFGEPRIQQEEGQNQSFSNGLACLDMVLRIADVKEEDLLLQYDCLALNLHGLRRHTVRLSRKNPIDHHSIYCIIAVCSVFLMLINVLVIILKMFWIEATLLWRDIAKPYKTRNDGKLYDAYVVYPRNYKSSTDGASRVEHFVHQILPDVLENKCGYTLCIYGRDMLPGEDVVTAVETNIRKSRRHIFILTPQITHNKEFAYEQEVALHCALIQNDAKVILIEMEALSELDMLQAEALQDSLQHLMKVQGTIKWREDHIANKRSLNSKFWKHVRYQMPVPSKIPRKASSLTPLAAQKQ
A number is an active result; ! = not active in a repeat.

Results for CCN1CCN(C(=O)c2cc(=O)c3ccccc3o2)C(C)C1=O (stereo not drawn) ?
ST2 IL33 inh: inactive

How did CN(CC1COCCO1)c1nc(-c2cccnc2)nc2c1cnn2C (stereo not drawn) do in these assays?
ST2 IL33 inh: 34.0%

How did CCOC(=O)C1(CC2CCCCO2)CCN(C(=O)Nc2cc(Cl)ccc2OC)CC1 (stereo not drawn) do in these assays?
ST2 IL33 inh: inactive

What do the screens show for `Cn1c(C(=O)N2CCCCCC2)cc2c(=O)n3ccccc3nc21`?
ST2 IL33 inh: inactive

Results for COc1cc(/C=C2\C(=O)Nc3ccc(Br)cc32)cc([N+](=O)[O-])c1O ?
ST2 IL33 inh: 31%

Results for NS(=O)(=O)c1ccc(NC(=O)c2ccccc2[N+](=O)[O-])cc1 ?
ST2 IL33 inh: 32%

Results for Cc1ccccc1Cn1cc(S(=O)(=O)CC(=O)Nc2ccc3c(c2)OCO3)c2ccccc21 ?
ST2 IL33 inh: inactive

How did COc1ccc(NC(=O)c2cc3c(=O)n4cccc(C)c4nc3n2C)c(OC)c1 do in these assays?
ST2 IL33 inh: inactive

Results for COCCN[C@H]1[C@@H]2OC[C@@H](O2)[C@@H](NCc2ccc(N(C)C)cc2)[C@@H]1O ?
ST2 IL33 inh: inactive

How did CCOc1cc(C=O)ccc1OCC(=O)Nc1ccc(C)c(C)c1 do in these assays?
ST2 IL33 inh: inactive

What do the screens show for `CC(C)CNc1nc2c(c(=O)n(C)c(=O)n2C)n1Cc1c(F)cccc1Cl`?
ST2 IL33 inh: inactive

How did CNCC(=O)NC(C)(C)c1cccc2ccccc12 do in these assays?
ST2 IL33 inh: inactive

Results for C=CCNC(=O)N[C@H]1[C@H](O)[C@@H](N2CCN(c3ccccc3OC)CC2)[C@@H]2OC[C@H]1O2 ?
ST2 IL33 inh: inactive

How did COc1ccccc1NC(=O)CN(c1ccc(Br)cc1)S(=O)(=O)c1ccccc1 do in these assays?
ST2 IL33 inh: inactive

What do the screens show for `CC1=CC(C)(C)N(C(=O)C(C)N2C(=O)c3ccccc3C2=O)c2cc(C)c(C)cc21` (stereo not drawn)?
ST2 IL33 inh: inactive

Results for Cc1cc(N2C(=O)c3ccc(F)cc3C2=O)no1 ?
ST2 IL33 inh: inactive

What do the screens show for `O=C1Nc2ccc(Br)cc2C(c2ccccc2Cl)C1N1CCCCC1` (stereo not drawn)?
ST2 IL33 inh: inactive

How did COC(=O)c1cc(N2C(=O)C3C4C=CC(O4)C3C2=O)ccc1Cl (stereo not drawn) do in these assays?
ST2 IL33 inh: inactive

What do the screens show for `C(=C\c1ccccc1)/Sc1ccc2ccccc2n1`?
ST2 IL33 inh: 34%

Results for C#CC(C)(C)NC(=O)C1CCCN(CC(N)=O)C1 (stereo not drawn) ?
ST2 IL33 inh: inactive

What do the screens show for `Cc1ccc(CN2CCN(CC(=O)Nc3ccc(Br)cc3)S2(=O)=O)cc1`?
ST2 IL33 inh: inactive

How did COc1ccc(-n2c(=O)c3c(n4cnnc24)-c2ccccc2CC32CCCC2)cc1 do in these assays?
ST2 IL33 inh: inactive

How did COc1ccc(C2=NN(S(=O)(=O)c3ccc(C)cc3)C(c3ccccc3OC)C2)cc1OC (stereo not drawn) do in these assays?
ST2 IL33 inh: inactive

Results for Nc1cccc2c1C(=O)N(c1ccc(Cl)cc1)C2=O ?
ST2 IL33 inh: inactive

Results for CCOc1cc(C2C(C#N)=C(N)OC3=C2C(=O)CC(C)(C)C3)ccc1O (stereo not drawn) ?
ST2 IL33 inh: inactive

What do the screens show for `COc1ccc2cc(C(=O)Nc3ccccc3)c(=Nc3ccc(C#N)cc3)oc2c1`?
ST2 IL33 inh: inactive

How did Cc1nc(CC(=O)N2CCc3c(cnc(C)c3CNC(=O)/C=C/c3cccs3)C2)cs1 do in these assays?
ST2 IL33 inh: 30%

How did C=CCn1c(SCC(=O)NCCCN2CCOCC2)nc2sc3c(c2c1=O)CCCC3 do in these assays?
ST2 IL33 inh: inactive

What do the screens show for `CC(C)n1cnc(S(=O)(=O)N2CCC(C(=O)Nc3ccc(S(N)(=O)=O)cc3)CC2)c1`?
ST2 IL33 inh: inactive

What do the screens show for `Cc1ccc(S(=O)(=O)Nc2ccccc2CNCc2ccccc2)cc1`?
ST2 IL33 inh: inactive

How did O=C1C(=O)N(Cc2ccc(F)cc2)c2ccccc21 do in these assays?
ST2 IL33 inh: inactive

What do the screens show for `O=C(Nc1ccc(Cl)cc1)c1c[nH]c(=O)n(-c2ccccc2)c1=O`?
ST2 IL33 inh: inactive

Results for Cc1cccc(NC(c2cccc(C)n2)c2ccc3ccc(C)nc3c2O)n1 (stereo not drawn) ?
ST2 IL33 inh: inactive

Results for O=C(NCCN1CCOCC1)c1cc(-c2ccc3c(c2)OCO3)on1 ?
ST2 IL33 inh: inactive

How did Nc1nonc1-c1noc(COc2ccc(Br)cc2)n1 do in these assays?
ST2 IL33 inh: inactive

How did CC(C)Cn1cnc2c(N)nc3ccccc3c21 do in these assays?
ST2 IL33 inh: 41%

How did COc1cc2ccccc2cc1C(=O)Nc1nc(-c2cc3ccccc3oc2=O)cs1 do in these assays?
ST2 IL33 inh: inactive

What do the screens show for `Cc1ccc(C2c3nc[nH]c3CCN2Cc2cc(C)ccc2O)cc1` (stereo not drawn)?
ST2 IL33 inh: inactive

How did Cc1ccc(S(=O)(=O)Cc2noc([C@@H]3C[C@@H](O)CN3Cc3ccccc3[N+](=O)[O-])n2)cc1 do in these assays?
ST2 IL33 inh: 31%

How did O=C1CCCc2oc3ccc(NS(=O)(=O)c4ccc5c6c(cccc46)C(=O)N5)cc3c21 do in these assays?
ST2 IL33 inh: inactive

Results for COc1cc(-c2nc(NCc3ccc(F)cc3)c3ccccc3n2)cc(OC)c1OC ?
ST2 IL33 inh: inactive

Results for Cn1c(=O)c2c(nc(NCc3cccnc3)n2Cc2cccc3ccccc23)n(C)c1=O ?
ST2 IL33 inh: 30%

How did COc1ccc(/C=C2\C(=O)Nc3ccc(Br)cc32)c(OC)c1OC do in these assays?
ST2 IL33 inh: inactive

Results for COc1ccc(NCCNc2ccc(OC)cc2)cc1 ?
ST2 IL33 inh: 48.0%

How did COc1cccc(NC(=O)CCCc2ccccc2)c1 do in these assays?
ST2 IL33 inh: inactive

How did COCC(=O)N1CCN(C(=O)c2cccnc2)C[C@@H]1C(=O)N[C@H](C)C(=O)OC do in these assays?
ST2 IL33 inh: inactive

How did c1cncc(-c2nnc([C@H]3CCN(Cc4ccncc4)C3)o2)c1 do in these assays?
ST2 IL33 inh: inactive

What do the screens show for `CC1=NN2C(C1)c1ccccc1OC21C(=O)Nc2ccccc21` (stereo not drawn)?
ST2 IL33 inh: inactive

What do the screens show for `O=C(CSc1ncccn1)Nc1nc(-c2ccccc2)cs1`?
ST2 IL33 inh: inactive

How did O=C(N1CCOC(C(F)(F)F)C1)C1(S(=O)(=O)c2ccccc2)CC1 (stereo not drawn) do in these assays?
ST2 IL33 inh: inactive

What do the screens show for `COc1ccc(C2CC(C3C(=O)c4ccccc4C3=O)=NN2)cc1` (stereo not drawn)?
ST2 IL33 inh: 36%

How did O=C(CSc1nc2c(c(=O)n1-c1ccc(Cl)cc1)SCC2)Nc1cccc(Cl)c1 do in these assays?
ST2 IL33 inh: inactive

How did CCn1cnc2sc(C(=O)Oc3ccc(C(=O)OC)cc3)c(C)c2c1=O do in these assays?
ST2 IL33 inh: inactive

What do the screens show for `Cc1ccc(C2CC(c3ccc(F)cc3)=NN2c2ccccc2)o1` (stereo not drawn)?
ST2 IL33 inh: 40.0%

Results for O=c1c2sccc2n(Cc2ccccc2)c(=O)n1-c1cc(F)ccc1F ?
ST2 IL33 inh: inactive

How did COC(=O)C1=C(C)Nc2nc(SC)[nH]c(=O)c2C1c1ccc(F)cc1 (stereo not drawn) do in these assays?
ST2 IL33 inh: inactive

How did Cc1c(F)cccc1NC(=O)c1ccc(Cl)cc1 do in these assays?
ST2 IL33 inh: inactive

Results for COc1ccc(NC(=O)N[C@H]2C[C@@H](c3nc(-c4ccc(OC)cc4)no3)N(C)C2)cc1 ?
ST2 IL33 inh: inactive

How did Cc1ccc(NC(=O)COc2c(C)ccc(C)c2C)c([N+](=O)[O-])c1 do in these assays?
ST2 IL33 inh: 33%
